# Test results: PubChem BioAssay (NCATS)
# Unmarked numbers belong to inactive results. Records with an inconclusive call do not appear. The source made the active and inactive calls. Unless noted, the call rests on the fitted dose curve; in most records, active means well fitted curve in either direction with a large enough effect (not every such curve was filed as active); inconclusive means small, poorly fitted or top-dose-only effect, or another doubt; inactive means flat fitted curve, though single readings scatter.
# Key:
# [1] = biological target: Lysosomal acid glucosylceramidase (Homo sapiens) (UniProt P04062); assay: Glucocerebrosidase-p2 (AID 348; in the data active means potency below about 10 µM; further: potency means the concentration at half of the fitted maximal effect); conditions: purified GBA, blue fluorogenic substrate, 40 min
# Chain of Lysosomal acid glucosylceramidase (Homo sapiens) (P04062 whole entry, looked up): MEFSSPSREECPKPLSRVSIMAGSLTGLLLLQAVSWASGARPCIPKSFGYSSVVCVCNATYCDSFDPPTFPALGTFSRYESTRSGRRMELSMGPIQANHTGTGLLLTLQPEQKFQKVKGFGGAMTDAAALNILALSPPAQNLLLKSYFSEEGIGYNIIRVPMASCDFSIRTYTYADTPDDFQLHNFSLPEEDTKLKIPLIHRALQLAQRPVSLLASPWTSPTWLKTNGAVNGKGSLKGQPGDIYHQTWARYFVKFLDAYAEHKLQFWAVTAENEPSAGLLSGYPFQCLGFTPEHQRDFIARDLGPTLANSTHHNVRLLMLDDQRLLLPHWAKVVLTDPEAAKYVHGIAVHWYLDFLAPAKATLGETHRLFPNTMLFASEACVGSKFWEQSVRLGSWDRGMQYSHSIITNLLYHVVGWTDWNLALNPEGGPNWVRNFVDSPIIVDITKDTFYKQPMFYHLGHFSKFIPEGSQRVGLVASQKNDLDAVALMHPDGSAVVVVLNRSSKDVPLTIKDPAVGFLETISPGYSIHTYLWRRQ
# How it was run: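 Normal human glucocerebrosidase (0.2 nM) with blue fluorogenic substrate (80 uM final) in citrate/phosphate pH 5.9 with 10mM sodium taurocholate, 0.01% tween-20; 40 min RT, NaOH/glycine stop; fluorescence Ex 365/Em 440; AC50 from a titration from 0.6 nM upwards.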
# [2] = AP1 Signaling Pathway (AID 357); conditions: ME-180 AP-1-bla reporter, EGF-induced, beta-lactamase ratio, 5 h; at 7.69 µM (top of the series) unless noted;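 further: ME-180 reporter cells stimulated with EGF at its EC50 level; on the % scale 0 is the no-effect control and ±100 the full control effect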
# How it was run: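 AP-1-bla ME-180 cells, Opti-MEM + 0.5% dialyzed FBS, plated overnight 37 °C. Cpd titration + EC50 EGF, 5 h 37 °C. CCF4 2.5 h RT; ex 405, em 460/530 ratio → %activity, AC50.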
# [3] = biological target: Cytochrome P450 1A2 (Homo sapiens) (UniProt P05177); assay: p450-cyp1a2 (AID 410; calls by dose curve; further: potency means the concentration at half of the fitted maximal effect;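 on activity change, negative = inhibition: -100% = full effect of reference inhibitor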); conditions: recombinant CYP1A2, luciferin-ME demethylation, luminescence; series mostly up to 11.4 µM
# Chain of Cytochrome P450 1A2 (Homo sapiens) (P05177 whole entry, looked up): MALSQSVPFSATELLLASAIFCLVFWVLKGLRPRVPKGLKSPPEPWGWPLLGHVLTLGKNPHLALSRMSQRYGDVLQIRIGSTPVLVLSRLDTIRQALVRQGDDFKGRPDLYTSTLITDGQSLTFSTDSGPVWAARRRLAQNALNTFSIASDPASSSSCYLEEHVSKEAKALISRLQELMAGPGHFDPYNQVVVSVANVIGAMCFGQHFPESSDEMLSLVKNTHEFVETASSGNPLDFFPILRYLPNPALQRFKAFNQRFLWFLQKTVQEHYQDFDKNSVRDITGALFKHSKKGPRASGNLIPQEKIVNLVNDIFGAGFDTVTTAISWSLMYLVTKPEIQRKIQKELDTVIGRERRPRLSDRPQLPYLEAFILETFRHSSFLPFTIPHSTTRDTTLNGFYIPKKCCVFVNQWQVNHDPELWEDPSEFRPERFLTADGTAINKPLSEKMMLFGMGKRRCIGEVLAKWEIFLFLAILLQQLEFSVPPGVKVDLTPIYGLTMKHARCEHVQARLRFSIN
# How it was run: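 Luminescent demethylation readout: Luciferin-ME (100uM, equal to Km) turned over by 20nM CYP1A2 for 60 min at room temperature after NADPH regeneration addition, following 10 min compound preincubation. Normalization used 57 uM furafylline as full inhibition.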
# [4] = biological target: Glucocorticoid receptor (Homo sapiens) (UniProt P04150); assay: GR-GFP Redistribution (AID 450;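 active means compounds whose dose series gives a full or clear partial fitted curve of increased nuclear translocation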; further: potency means the concentration at half of the fitted maximal effect); conditions: U2OS GR-GFP nuclear translocation, laser cytometry, 2 h
# Chain of Glucocorticoid receptor (Homo sapiens) (P04150 whole entry, looked up, the tested form may be a part): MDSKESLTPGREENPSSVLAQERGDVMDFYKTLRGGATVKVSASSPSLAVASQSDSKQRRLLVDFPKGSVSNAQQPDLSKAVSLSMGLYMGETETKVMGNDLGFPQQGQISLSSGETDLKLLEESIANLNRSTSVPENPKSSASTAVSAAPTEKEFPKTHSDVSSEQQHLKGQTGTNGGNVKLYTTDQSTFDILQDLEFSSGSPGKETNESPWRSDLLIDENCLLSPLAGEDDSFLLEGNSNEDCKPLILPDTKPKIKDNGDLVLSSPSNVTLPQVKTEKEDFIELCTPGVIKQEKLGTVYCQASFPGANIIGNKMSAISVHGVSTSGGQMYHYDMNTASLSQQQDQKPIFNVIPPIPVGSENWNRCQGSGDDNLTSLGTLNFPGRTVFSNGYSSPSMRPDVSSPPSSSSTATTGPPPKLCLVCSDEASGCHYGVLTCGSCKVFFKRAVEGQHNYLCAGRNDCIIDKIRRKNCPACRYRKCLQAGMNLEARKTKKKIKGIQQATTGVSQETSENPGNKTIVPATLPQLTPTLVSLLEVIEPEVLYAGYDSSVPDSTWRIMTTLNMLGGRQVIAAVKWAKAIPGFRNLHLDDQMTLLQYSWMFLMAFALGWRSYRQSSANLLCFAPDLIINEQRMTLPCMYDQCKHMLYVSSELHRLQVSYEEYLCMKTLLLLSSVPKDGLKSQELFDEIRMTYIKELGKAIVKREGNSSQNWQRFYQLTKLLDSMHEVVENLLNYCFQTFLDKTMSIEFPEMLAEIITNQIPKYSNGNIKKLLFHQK
# [5] = biological target: Glucocorticoid receptor (Homo sapiens) (UniProt P04150); assay: GR-EFC Redistribution (AID 451; calls by dose curve; further: potency means the concentration at half of the fitted maximal effect); conditions: CHO-K1 GR-EFC translocation, beta-gal luminescence, 2 h
# How it was run: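 CHO-K1 cells stably expressing nuclear-localized β-gal enzyme acceptor and GR fused C-terminally to the enzyme donor fragment; ligand-driven nuclear translocation restores β-gal by complementation. Compounds titrated up to 46 uM final, 2 h at 37 °C; luminescence read.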
# [6] = biological target: Mitogen-activated protein kinase 10 (Mus musculus) (UniProt Q61831); assay: JNK3 AlphaScreen Assay (AID 530); conditions: JNK3 lysate, c-Jun phosphorylation; series mostly up to 11.4 µM;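 further: kinase came from lysate of stimulated human HepG2 cells; signal reports phosphorylation of biotinylated GST-cJun 1-79 at Ser73 with 10 µM ATP; on the % scale 0 is the no-effect control and ±100 the full control effect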
# How it was run: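 Phosphorylation of biotinylated GST-cJun(1-79) at Ser73 is measured by AlphaScreen proximity luminescence. Enzyme is JNK3 in HepG2 lysates activated with interleukin-1beta and tumor necrosis factor alpha; ATP is 10 uM final.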
# [7] = biological target: Cytochrome P450 3A4 (Homo sapiens) (UniProt P08684); assay: qHTS Assay for Activators of Cytochrome P450 3A4 (AID 885; active means well fitted curve in the direction sought with a large enough effect; an effect the other way counts as inactive or inconclusive; further: nearly all actives have a fitted effect of over 65% in size); conditions: recombinant CYP3A4, Luciferin-PPXE luminescence, 60 min; series mostly up to 11.4 µM
# Chain of Cytochrome P450 3A4 (Homo sapiens) (P08684 whole entry, looked up): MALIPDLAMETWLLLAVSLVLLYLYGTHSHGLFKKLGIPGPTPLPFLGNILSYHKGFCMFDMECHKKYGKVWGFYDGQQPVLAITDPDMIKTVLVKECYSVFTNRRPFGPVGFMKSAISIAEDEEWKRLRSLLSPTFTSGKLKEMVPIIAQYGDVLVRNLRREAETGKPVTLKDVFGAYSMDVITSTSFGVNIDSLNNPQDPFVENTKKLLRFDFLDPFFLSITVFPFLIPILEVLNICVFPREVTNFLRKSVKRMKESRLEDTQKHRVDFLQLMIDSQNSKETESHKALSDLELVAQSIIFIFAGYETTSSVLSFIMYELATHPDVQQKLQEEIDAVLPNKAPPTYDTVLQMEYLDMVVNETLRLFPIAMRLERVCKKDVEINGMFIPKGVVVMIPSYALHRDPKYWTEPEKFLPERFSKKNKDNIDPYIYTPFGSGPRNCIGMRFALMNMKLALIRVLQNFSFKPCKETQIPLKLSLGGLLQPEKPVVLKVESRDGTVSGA
# How it was run: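 Luminescent readout of luciferin formed from 25 uM Luciferin-PPXE (KM level) by 20 nM CYP3A4 in 200 mM KPO4, with 60 min NADPH-driven reaction at room temperature after 10 min compound exposure. Ketoconazole (57 uM) defined 100% inhibition.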
# [8] = NFAT Signaling Pathway (AID 444); conditions: Jurkat NFAT-bla M1, carbachol, beta-lactamase ratio, 5 h; at 7.69 µM (top of the series) unless noted;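 further: carbachol stimulus at about its EC50 of 1 µM final; on the % scale 0 is the no-effect control and ±100 the full control effect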
# How it was run: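 Jurkat cells carrying an NFAT-driven β-lactamase reporter and co-transfected muscarinic M1 receptor were treated with compound plus carbachol (1 uM final, an EC50 level) for 5 h at 37 °C. CCF4 loading followed for 1 h at RT; 460/530 nm ratio gave %activity.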
# [9] = Stat Signaling Pathway (AID 446); conditions: ME-180 (cervical carcinoma) SIE beta-lactamase reporter, IL-6 stimulated, 5 h; at 7.69 µM (top of the series) unless noted;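 further: ME-180 cervical cancer cells given 40 pM IL-6 alongside compound; SIE-controlled beta-lactamase reporter measured as 460/530 nm FRET emission ratio; on the % scale 0 is the no-effect control and ±100 the full control effect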
# How it was run: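 FRET read-out (405 nm excitation, 460/530 nm emission) of a beta-lactamase reporter under a STAT-inducible element in ME-180 cervical carcinoma cells. Cells with compound receive 40 pM IL-6 for 5 h. Values are normalised to AC90 stimulation and AC90 JAK-inhibitor controls.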
# [10] = biological target: 3',5'-cyclic-AMP phosphodiesterase 4B (Homo sapiens) (UniProt Q07343); assay: qHTS Assay for Inhibitors of PDE-IV (AID 607; active means well fitted activation curve with a large enough effect in the main read-out, with a control signal flat, not every such curve was filed as active; further: % of control where 0% means no effect); conditions: HEK293 ACTOne CNG channel cells, membrane potential fluorescence; series mostly up to 22.9 µM
# Chain of 3',5'-cyclic-AMP phosphodiesterase 4B (Homo sapiens) (Q07343 whole entry, looked up): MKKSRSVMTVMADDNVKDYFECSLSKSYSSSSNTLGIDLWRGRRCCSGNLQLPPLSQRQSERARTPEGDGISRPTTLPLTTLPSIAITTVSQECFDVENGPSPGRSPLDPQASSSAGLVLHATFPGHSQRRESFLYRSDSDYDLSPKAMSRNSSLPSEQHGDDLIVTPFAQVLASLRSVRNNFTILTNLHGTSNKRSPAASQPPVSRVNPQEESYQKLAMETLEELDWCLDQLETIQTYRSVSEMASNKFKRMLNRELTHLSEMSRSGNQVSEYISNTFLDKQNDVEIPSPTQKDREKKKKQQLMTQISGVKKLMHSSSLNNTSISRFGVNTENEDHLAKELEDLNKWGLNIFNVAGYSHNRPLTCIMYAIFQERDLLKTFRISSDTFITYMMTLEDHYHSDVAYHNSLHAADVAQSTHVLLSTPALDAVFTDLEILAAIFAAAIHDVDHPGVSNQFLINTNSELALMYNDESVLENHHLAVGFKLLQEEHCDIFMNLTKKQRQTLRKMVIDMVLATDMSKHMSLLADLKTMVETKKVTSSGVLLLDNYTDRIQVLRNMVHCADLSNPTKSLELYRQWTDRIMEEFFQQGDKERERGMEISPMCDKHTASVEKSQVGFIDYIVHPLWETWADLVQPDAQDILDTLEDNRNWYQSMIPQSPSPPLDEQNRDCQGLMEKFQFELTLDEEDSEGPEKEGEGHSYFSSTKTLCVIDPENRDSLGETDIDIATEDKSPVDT
# How it was run: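 Cell-based read-out of cAMP via a modified cyclic nucleotide-gated channel and membrane potential dye (535/590 nm) in HEK293 cells expressing PDE4 endogenously. Compounds tested up to 22.9 uM final; 100 uM RO 20-1724 reference.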
# [11] = biological target: ATP-dependent 6-phosphofructokinase (Trypanosoma brucei brucei) (UniProt O15648); assay: qHTS Assay to Find Inhibitors of T. brucei phosphofructokinase: hit validation (AID 492961; active means well fitted curve in the direction sought with a large enough effect; an effect the other way counts as inactive or inconclusive); conditions: T. brucei PFK, ADP-Glo luminescence; series mostly up to 51.4 µM
# Chain of ATP-dependent 6-phosphofructokinase (Trypanosoma brucei brucei) (O15648 whole entry, looked up): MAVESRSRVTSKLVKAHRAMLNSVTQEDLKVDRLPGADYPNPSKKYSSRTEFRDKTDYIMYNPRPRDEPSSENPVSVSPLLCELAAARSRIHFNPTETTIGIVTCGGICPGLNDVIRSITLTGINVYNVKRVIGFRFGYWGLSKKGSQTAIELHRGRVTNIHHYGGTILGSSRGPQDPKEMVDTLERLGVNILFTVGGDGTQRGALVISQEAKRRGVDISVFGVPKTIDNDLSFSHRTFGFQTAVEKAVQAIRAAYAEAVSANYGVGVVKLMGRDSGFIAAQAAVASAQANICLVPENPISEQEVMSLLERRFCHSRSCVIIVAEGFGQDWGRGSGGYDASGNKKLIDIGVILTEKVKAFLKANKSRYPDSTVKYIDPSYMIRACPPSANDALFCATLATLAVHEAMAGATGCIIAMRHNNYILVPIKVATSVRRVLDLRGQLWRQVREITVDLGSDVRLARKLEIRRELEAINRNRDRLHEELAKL
# How it was run: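 PFK 1.25 nM, F6P 0.5 mM, ATP 0.1 mM, MgCl2 5 mM, 0.1 M TEA pH 8.0, Tween20 0.01%, BSA 0.1%; 45 min RT. ADP-Glo two-step detection, luminescence. qHTS titration; curve fitting with curve-class categorization.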
# [12] = qHTS profiling for inhibitors of Plasmodium falciparum proliferation (AID 504749; active means well fitted curve in the direction sought with a large enough effect; an effect the other way counts as inactive or inconclusive; further: potency means the concentration at half of the fitted maximal effect;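 on activity, negative = inhibition: 0% = DMSO vehicle and full inhibition = artemisinin control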; on all read-outs here: nearly all actives have a fitted effect of over 60% in size); conditions: P. falciparum in erythrocytes, SYBR Green DNA, 72 h; for activity, negative = inhibition: at 28.7 µM (top of the series)
# How it was run: (§1)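 Quantitative HTS: compounds pinned into medium, infected erythrocytes added (0.3% parasitemia, 2.5% hematocrit), 72 h culture at 37 C under 5% CO2. Saponin/Triton lysis with SYBR Green I, overnight RT, then fluorescence read.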
# AS120 = assay: as above; conditions: P. falciparum in erythrocytes, SYBR Green DNA, 72 h; series mostly up to 28.7 µM
# How it was run: as §1
# ATS189 = assay: as above; conditions: P. falciparum in erythrocytes, SYBR Green DNA, 72 h; series mostly up to 28.7 µM
# How it was run: as §1
# CP185 = assay: as above; conditions: P. falciparum in erythrocytes, SYBR Green DNA, 72 h; series mostly up to 28.7 µM
# How it was run: as §1
# CP191 = assay: as above; conditions: P. falciparum in erythrocytes, SYBR Green DNA, 72 h; series mostly up to 28.7 µM
# How it was run: as §1
# DIV30 = assay: as above; conditions: P. falciparum in erythrocytes, SYBR Green DNA, 72 h; series mostly up to 28.7 µM
# How it was run: as §1
# HB3 = assay: as above; conditions: P. falciparum in erythrocytes, SYBR Green DNA, 72 h; series mostly up to 28.7 µM
# How it was run: as §1
# TAB113 = assay: as above; conditions: P. falciparum in erythrocytes, SYBR Green DNA, 72 h; series mostly up to 28.7 µM
# How it was run: as §1
# W2 = assay: as above; conditions: P. falciparum in erythrocytes, SYBR Green DNA, 72 h; series mostly up to 28.7 µM
# How it was run: as §1
structure (smiles),measurement,setting,value
CN1CCN(c2ncc3nc(-c4cccs4)c(=O)n(C[C@H]4CCCO4)c3n2)CC1,Potency,[1],> 11.4 µM
same,"activity change, negative = inhibition",[2],19.1%
same,Potency,[3],12.6 µM (active)
same,Potency,[4],> 9.22 µM
same,Potency,[5],> 46 µM
same,Potency,[6],inactive
same,Potency,[7],inactive
C=CCNS(=O)(=O)c1ncnc2nc[nH]c12,Potency,[1],> 11.4 µM
same,"activity change, negative = inhibition",[2],-7.02%
same,"activity change, negative = inhibition",[8],-12.1%
same,"activity, negative = inhibition",[9],14.4%
same,Potency,[4],> 46 µM
same,Potency,[5],> 9.22 µM
same,Potency,[6],inactive
same,Potency,[10],inactive
NNC(=O)[C@@H](O)[C@H](O)C(=O)NN,Potency,[1],> 11.4 µM
same,"activity change, negative = inhibition",[2],-1.69%
same,"activity change, negative = inhibition",[8],10.2%
same,"activity, negative = inhibition",[9],-2.25%
same,Potency,[4],> 46 µM
same,Potency,[5],> 9.22 µM
same,Potency,[6],inactive
CC(C)(C)c1ccc(CN2CCN([C@H](c3ccccc3)c3ccc(Cl)cc3)CC2)cc1,Potency,[1],> 11.4 µM
same,"activity change, negative = inhibition",[2],2.89%
same,"activity change, negative = inhibition",[8],-9.36%
same,"activity, negative = inhibition",[9],0.758%
same,Potency,[4],> 46 µM
same,Potency,[5],> 9.22 µM
same,Potency,[6],inactive
same,Potency,[10],inactive
same,outcome,[11],inactive
same,Potency,[12]; parasite line A,7.94 µM (active)
same,Potency,[12]; parasite line B,12.6 µM (active)
same,Potency,AS120,7.94 µM (active)
same,Potency,ATS189,8.91 µM (active)
same,Potency,CP185,10 µM (active)
same,Potency,CP191,10 µM (active)
same,Potency,DIV30,inactive
same,Potency,HB3,8.91 µM (active)
same,Potency,TAB113,6.31 µM (active)
same,Potency,W2,3.38 µM (active)
Cc1c2cc[n+](CCN3CCCCC3)cc2c(C)c2c1[nH]c1ccc(O)cc12,Potency,[1],> 11.4 µM
same,"activity change, negative = inhibition",[2],9.2%
same,Potency,[3],2.51 µM (active)
same,Potency,[4],> 46 µM
same,Potency,[6],inactive
same,Potency,[10],inactive
Oc1ccc(Cl)cc1Cc1cc(Cl)cc(Cc2cc(Cl)ccc2O)c1O,Potency,[1],> 11.4 µM
same,"activity change, negative = inhibition",[2],-14%
same,"activity change, negative = inhibition",[3],-23.8% [at 2.29 µM]
same,Potency,[4],> 46 µM
same,Potency,[5],> 9.22 µM
same,Potency,[6],inactive
same,Potency,[10],inactive
O=[N+]([O-])c1cccc(/C=N\Nc2ccc3ccccc3n2)c1O,Potency,[1],> 11.4 µM
same,"activity change, negative = inhibition",[2],-13.9%
same,Potency,[3],0.794 µM (active)
same,Potency,[4],> 46 µM
same,Potency,[5],> 9.22 µM
same,Potency,[6],inactive
same,Potency,[10],inactive
same,Potency,[7],inactive
O=C(O)c1cncc(C(=O)O)c1,Potency,[1],> 11.4 µM
same,"activity change, negative = inhibition",[2],1.97%
same,"activity change, negative = inhibition",[8],3.72%
same,"activity, negative = inhibition",[9],6.17%
same,Potency,[4],> 46 µM
same,Potency,[5],> 9.22 µM
same,Potency,[6],inactive
same,Potency,[10],inactive
O=C(O)[C@@H]1CCCN1Cc1cc2ccccc2c2ccccc12,Potency,[1],> 11.4 µM
same,"activity change, negative = inhibition",[2],21.6%
same,"activity change, negative = inhibition",[8],17.3%
same,"activity, negative = inhibition",[9],2.3%
same,Potency,[4],> 46 µM
same,Potency,[5],> 9.22 µM
same,Potency,[6],inactive
same,Potency,[10],inactive
O=C(O)c1cc(C(=O)O)cc(N2C(=O)c3ccccc3C2=O)c1,Potency,[1],> 11.4 µM
same,"activity change, negative = inhibition",[2],4.16%
same,"activity change, negative = inhibition",[8],6.56%
same,"activity, negative = inhibition",[9],-2.79%
same,Potency,[4],> 46 µM
same,Potency,[5],> 9.22 µM
same,Potency,[6],inactive
COc1ccc(Oc2ncc3nc(C)c(=O)n(Cc4ccc(F)cc4)c3n2)cc1,Potency,[1],> 11.4 µM
same,"activity change, negative = inhibition",[2],-26.5%
same,"activity change, negative = inhibition",[8],-3.9%
same,"activity, negative = inhibition",[9],-12.2%
same,Potency,[4],> 9.22 µM
same,Potency,[5],> 46 µM
same,Potency,[6],inactive
Cc1cc(O)c(-c2cc(O)c(C)cc2O)cc1O,Potency,[1],> 11.4 µM
same,"activity change, negative = inhibition",[2],-22.9%
same,Potency,[3],3.98 µM (active)
same,Potency,[4],> 46 µM
same,Potency,[5],> 9.22 µM
same,Potency,[6],inactive
same,Potency,[10],inactive
same,Potency,[7],inactive
N#C[C@H](C(=O)O)C(c1c(Cl)cccc1Cl)[C@H](C#N)C(=O)O,Potency,[1],> 11.4 µM
same,"activity change, negative = inhibition",[2],1.46%
same,"activity change, negative = inhibition",[8],5.02%
same,"activity, negative = inhibition",[9],5.11%
same,Potency,[4],> 46 µM
same,Potency,[5],> 9.22 µM
same,Potency,[6],inactive
same,Potency,[10],inactive
C[n+]1cccc(/C=C\c2ccc3cccc(O)c3n2)c1,Potency,[1],> 11.4 µM
same,"activity change, negative = inhibition",[2],-0.115%
same,"activity change, negative = inhibition",[8],10.1%
same,"activity, negative = inhibition",[9],3.53%
same,Potency,[4],> 46 µM
same,Potency,[5],> 9.22 µM
same,Potency,[6],inactive
same,Potency,[10],inactive
NC(=O)[C@@H]1CCCNC1,Potency,[1],> 11.4 µM
same,"activity change, negative = inhibition",[2],9.79%
same,"activity change, negative = inhibition",[8],6.45%
same,"activity, negative = inhibition",[9],14.3%
same,Potency,[4],> 46 µM
same,Potency,[5],> 9.22 µM
same,Potency,[6],inactive
same,Potency,[10],inactive
Nc1nc(SCc2ccccn2)c2ncn(C3CCCC3)c2n1,Potency,[1],> 11.4 µM
same,"activity change, negative = inhibition",[2],-14.6%
same,"activity change, negative = inhibition",[8],9.85%
same,"activity, negative = inhibition",[9],4.58%
same,Potency,[4],> 46 µM
same,Potency,[5],> 9.22 µM
same,Potency,[6],inactive
C[C@H](CCC(=O)O)[C@H]1CC[C@@H]2[C@H]3[C@@H](C[C@@H](O)[C@]21C)[C@]1(C)CC[C@H](O)C[C@@H]1C[C@@H]3O,Potency,[1],> 11.4 µM
same,"activity change, negative = inhibition",[2],1.25%
same,"activity change, negative = inhibition",[8],14.6%
same,"activity, negative = inhibition",[9],13%
same,Potency,[4],> 46 µM
same,Potency,[5],> 9.22 µM
same,Potency,[6],inactive
same,Potency,[10],inactive
same,outcome,[11],inactive
same,"activity, negative = inhibition",[12]; parasite line A,-6.11%
same,"activity, negative = inhibition",[12]; parasite line B,-10.8%
same,Potency,AS120,inactive
same,Potency,ATS189,inactive
same,Potency,CP185,inactive
same,Potency,CP191,inactive
same,Potency,DIV30,inactive
same,Potency,HB3,inactive
same,Potency,TAB113,inactive
same,Potency,W2,inactive
